# Inconclusive results are not listed. A call without a number means that no potency is given here. A number with no mark means an inactive call. Active and inactive are the calls of the source. The call rests on the fitted dose curve.
# Target: 5-hydroxytryptamine receptor 2A (Homo sapiens) (UniProt P28223)
# Experiment: 5-hydroxytryptamine receptor 2A (HTR2A) small molecule antagonists, cell-based qHTS assay (AID 1963586); further: nearly all actives have a fitted effect of over 45% in size
# Settings: HTR2A-CHO cells, DOI-induced calcium flux, fluorescence; series mostly up to 61.5 µM
# Description: National Center for Advancing Translational Sciences [NCATS]
# Division of Preclinical Innovation [DPI]
# U.S. Environmental Protection Agency [EPA]
# National Institutes of Environmental Health Sciences [NIEHS]
# National Toxicology Program [NTP]
# U.S. Food and Drug Administration [FDA]
# The HTR2A receptor is a subtype of the 5-HT2 receptor that belongs to the serotonin receptor family and is a G protein-coupled receptor (GPCR). The HTR2A-CHO cell line stably expressing human 5-hydroxytryptamine receptor 2A (HTR2A) can be used for screening antagonists of interactions between 5-HT2 and its ligands. The HTR2A-CHO calcium flux assay is a homogeneous fluorescence-based assay for detecting the intracellular calcium level using FDSS kinetic plate reader system.
# Tox21 Assay Protocol Summary:
# HTR2A-CHO cells were dispensed at 2000 cells/3uL/well in 1536-well black-clear bottom plates using a Multidrop Dispenser. After the assay plates were incubated at a 37 C/5% CO2 incubator for 18 h, 3 uL of Dye Loading Buffer was transferred to the assay plate by a Flying Reagent Dispenser. The assay plates were incubated at 37 C for 1h. For antagonist mode, 23 nL of compounds dissolved in DMSO, positive controls or DMSO only was transferred to the assay plate by a pin tool. After 5 min incubation at room temperature, 1.5 uL of 4-Iodo-2,5-dimethoxy-alpha-methylbenzeneethanamine hydrochloride (DOI) at 4nM was added to each well. The fluorescence intensity in the plates was measured using FDSS 7000EX kinetic plate reader for 3 min at 1 sec intervals.
# Potency means the concentration at half of the fitted maximal effect.
# Sequence of 5-hydroxytryptamine receptor 2A (Homo sapiens) (P28223 whole entry, looked up): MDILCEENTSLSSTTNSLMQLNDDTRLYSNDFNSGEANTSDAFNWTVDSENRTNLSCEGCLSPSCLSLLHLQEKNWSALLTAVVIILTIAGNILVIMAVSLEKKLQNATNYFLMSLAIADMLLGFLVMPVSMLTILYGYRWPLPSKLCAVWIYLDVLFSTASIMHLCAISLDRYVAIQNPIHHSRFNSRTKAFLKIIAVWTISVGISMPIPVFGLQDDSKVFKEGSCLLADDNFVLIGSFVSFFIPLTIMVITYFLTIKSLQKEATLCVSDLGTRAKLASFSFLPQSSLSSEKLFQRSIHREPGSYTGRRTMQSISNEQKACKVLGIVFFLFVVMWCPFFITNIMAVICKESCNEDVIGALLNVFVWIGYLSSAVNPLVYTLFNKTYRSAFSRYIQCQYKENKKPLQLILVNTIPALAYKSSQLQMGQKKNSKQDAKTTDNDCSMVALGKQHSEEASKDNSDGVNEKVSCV
SMILES,Potency,"activity, negative = inhibition"
O=c1c(-c2ccccc2)c1-c1ccccc1,inactive,–
O=C1CCCC(=O)C1,inactive,–
C1CCN(CN2CCCCC2)CC1,inactive,–
Nc1cccc(S(=O)(=O)O)c1,inactive,–
CCCSS/C(CCO)=C(\C)N(C=O)Cc1cnc(C)nc1N,inactive,–
CCOC(=O)/C=C/C(=O)OCC,inactive,–
CCOC(=O)COC(=O)c1ccccc1C(=O)OCC,inactive,–
CC1=NN(c2ccc(C(=O)O)cc2)C(=O)C1,inactive,–
CCCCCCCCCCCCCCCC/C=C/C1CC(=O)OC1=O (stereo not given),inactive,–
O=C(O)c1cn(C2CC2)c2cc(Cl)c(F)cc2c1=O,inactive,–
CC(=O)Nc1ccccc1C,inactive,–
O=C1NCN(c2ccccc2)C12CCN(CCCC(c1ccc(F)cc1)c1ccc(F)cc1)CC2,51.6 nM (active),–
CCCCCCCC[P+](CCCCCCCC)(CCCCCCCC)CCCCCCCC,inactive,–
NCCOCCOCCN,inactive,–
CCC1C(=O)OCC1Cc1cncn1C (stereo not given),inactive,–
O=C(/C=C/c1ccccc1)OC/C=C/c1ccccc1,inactive,–
O=Cc1c(Cl)cccc1Cl,inactive,–
O=c1[nH]cnc2nc[nH]c12,inactive,–
CC(=O)OC1CCC(C(C)(C)C)CC1 (stereo not given),inactive,–
CC(C)NCC(O)COc1ccc(COCCOC(C)C)cc1 (stereo not given),inactive,–

SMILES,Potency,"activity, negative = inhibition"
CCOC(=O)c1ccc(NC(=O)CN2CCCCC2)cc1,inactive,–
CCCC(C)C=O (stereo not given),inactive,–
Nc1ccc(F)c([N+](=O)[O-])c1,inactive,–
Cc1ccccc1C(=O)Nc1ccc(C(=O)N2CCCC(N(C)C)c3ccccc32)cc1 (stereo not given),inactive,–
CCOC(=O)[C@H](CCc1ccccc1)N[C@H]1CS[C@H](c2cccs2)CN(CC(=O)O)C1=O,inactive,–
CCCCCCCC/C=C\CCCCCCCCOCCO,24400 nM (active),–
COC(=O)c1ccc(NC(C)=O)cc1OC,inactive,–
CCOC(=O)N1CCC(Nc2ccc(Cl)cc2N)CC1,inactive,–
C=C(C)CCCC,inactive,–
Cc1ccc(OC(=O)c2ccccc2O)cc1,inactive,–
C[n+]1cc2c3c(ccc2c2ccc4cc5c(cc4c21)OCO5)OCO3,–,8.48% [at 12.7 µM]
CN(C)CCC=C1c2ccccc2C=Cc2ccccc21,818 nM (active),–
CC(=O)CC(=O)OC(C)(C)C,inactive,–
CCCCCCC1CCCC(=O)O1 (stereo not given),inactive,–
COC(=O)/C=C\C(=O)O,inactive,–
CN1CCOC(c2ccccc2)c2ccccc2C1 (stereo not given),inactive,–
O=C1c2ccccc2C(=O)N1CCl,inactive,–
N#CSCC(=O)O,inactive,–
CN1C(C)(C)CCCC1(C)C,inactive,–
CCCCCCCCCCCCCC=O,–,4.12% [at 5.62 µM]
